Molecules are shown by their SMILES. Values joined by “and” are separate entries in the source; they are usually repeats but may differ in a detail not shown here. Equal entries are not always repeated. Records with an inconclusive call do not appear. Some compounds were tested as several samples or in several runs, with calls that do not always agree. Active and inactive are the calls of the source. Unless noted, calls come from the whole dose curve; as a rule, active = well fitted curve in the direction sought with a large enough effect; inconclusive = small, poorly fitted or top-dose-only effect, or another doubt; inactive = no such curve, though single readings can be large; an effect the other way counts as inactive or inconclusive.

Experimental findings from PubChem BioAssay (NCATS) are described below.

Assay [1] addresses Protein phosphatase 1D (Homo sapiens) (UniProt O15297). Briefly: RapidFire Mass Spectrometry qHTS Assay for Modulators of WT P53-Induced Phosphatase 1 (WIP1) (AID 1347424).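 Note: series mostly up to about 63 µM; plate controls were DMSO wells for no effect and GSK830371 inhibitor control at 10 µM for full effect.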 In a few lines: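 RapidFire MS readout of dephosphorylated VEPPL-S-QETFS product, with 1 uM isotope-labelled peptide standard. Reaction: 10 nM WIP1, 2 uM phosphopeptide substrate, 5 min, room temperature, after 1 h compound preincubation; stopped with 0.5% formic acid.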
A general note: Quantitative high-throughput screening tests each substance at several concentrations.

Assay [2] shares this target. The assay can be described thus: Rhodamine-PBP qHTS Assay for Modulators of WT P53-Induced Phosphatase 1 (WIP1) (AID 1347425). Note: % of control where 0% means no effect. In a few lines:
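5 nM WIP1 + 10 uM Rh-PBP, 50 mM Tris pH 7.5, 30 mM MgCl2, 1 mM TCEP, 0.1 mM EGTA, BSA; cpds pinned, 1 hr RT; + 10 uM phosphopeptide; fluorescence 1-min reads x 11 min; delta = f1 - f0.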

Assay [3] can be described thus: Primary qHTS for inhibitors of La Crosse Virus (LACV) - induced cell death in SH-SY5Y cells (AID 1508616).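 Note: top concentration of the series differs between compounds; 0% = infected DMSO wells and 100% = uninfected DMSO wells; higher means more rescue of cells from virus-induced death.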 In a few lines: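 Screening measures cell viability in LACV-infected SH-SY5Y cultures. Compound was added before virus (0.01 MOI), and ATP was detected by luminescence 6 days later.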
Assay [4] concerns the target Calcium and integrin-binding protein 1 (Homo sapiens) (UniProt Q99828). The assay can be described thus: Primary qHTS for Identification of Calcium Integrin Binding Protein 1 (CIB1) Competitor (AID 1508620).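 Note: GST tagged CIB1 binding a fluorescein labelled alphaIIb integrin peptide tracer; top concentration of the series differs between compounds; % is set by controls: 0 for no effect and ±100 for the full control effect.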 In a few lines:
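Fluorescence polarization competition: GST-tagged CIB1 (1 uM final) preincubated with compound 15 min at room temperature, then FITC-labelled alphaIIb peptide (100 nM final) added. After 15 min at room temperature, polarization read at Ex 480/Em 540.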

Assay [5] is described as follows: Counterscreen qHTS for small molecule stabilizers of the endoplasmic reticulum resident proteome: GLuc-NoTag assay (AID 1508627). Note: potency is the fitted concentration of half-maximal effect. In a few lines:
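Counterscreen line: SH-SY5Y-GLuc-NoTag. Seed, 5 h; compound, 19 h; thapsigargin 100 nM, 4 h; 37C/5% CO2. Readout: secreted GLuc luminescence, coelenterazine 0.07x final, no lysis.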
On the technique in general: The purpose of a counterscreen is to sort out artefacts and off-target activity.

The nature of assay [6]: Cell Viability qHTS for small molecule stabilizers of the endoplasmic reticulum resident proteome (AID 1508629).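 Note: compound exposure about 46 h in total before the viability read; % is set by controls: 0 for no effect and ±100 for the full control effect.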 The note with it: cell viability counter-screen, 100 nM thapsigargin for final 4 h. From the text: Assay Provider: Brandon K. Harvey Ph.D.
National Institute on Drug Abuse, National Institutes of Health, Baltimore, MD
Endoplasmic reticulum (ER) dysregulation is associated with human pathologies including neurodegenerative, cardiovascular, muscular, and diabetic conditions. Maintenance of ER calcium is critical for functions of the ER and its depletion can lead to loss of ER resident proteins, in a process termed exodosis. Therapeutic compounds capable of attenuating the redistribution of ER proteins under pathological conditions may slow or stop disease progression. To identify such compounds, we performed a quantitative high-throughput screen (qHTS) using the SERCaMP assay, which monitors secretion of ER resident proteins triggered by calcium depletion.
SERCaMP was initially developed as a reporter of ER calcium homeostasis using a Gaussia luciferase with a modified signal peptide and carboxy-terminus (GLuc-SERCaMP), modifications that confer secretion of the reporter in response to ER calcium depletion (Henderson et al., 2014). The assay was used to screen 9,501 compounds, including a collection of drugs approved by the FDA (US), EMA (EU), NHI (Japan), and HC (Canada) regulatory agencies (Huang et al., 2011). Since the SERCaMP reporter reflects the exodosis phenomenon (Trychta et al., 2018a), compounds identified in the screen have the potential to prevent exodosis by different mechanisms such as stabilizing ER calcium or augmenting ERS retrieval.
1. Henderson, M.J., Wires, E.S., Trychta, K.A., Richie, C.T., and Harvey, B.K. (2014). SERCaMP: a carboxy-terminal protein modification that enables monitoring of ER calcium homeostasis. Mol Biol Cell 25, 2828-2839.
2. Huang, R., Southall, N., Wang, Y., Yasgar, A., Shinn, P., Jadhav, A., Nguyen, D.T., and Austin, C.P. (2011). The NCGC pharmaceutical collection: a comprehensive resource of clinically approved drugs enabling repurposing and chemical genomics. Sci Transl Med 3, 80ps16.
3. Trychta, K.A., Back, S., Henderson, M.J., and Harvey, B.K. (2018a). KDEL Receptors Are Differentially Regulated to Maintain the ER Proteome under Calcium Deficiency. Cell Rep 25, 1829-1840 e1826.
SEQUENCE No. (1, 2, 3, etc.); […] (e.g., Cells, Incubation, Reagent, etc.); VALUE and DESCRIPTION.
1; Reagent; 5 uL; 1000 SH-SY5Y cells per wells
3; Compound; 23 nL; Control inhibitor / compound library
5; Reagent; 100 nM; Thapsigargin
7; Reagent; 5 uL; CellTiter-Glo (Promega)
8; Time; 10 min; room temperature
9; Detection; Luminescence; ViewLux imaging system
NOTES (numbers refer to sequence above)
1; SH-SY5Y human neuroblastoma cells stably expressing GLuc-SERCaMP (SH-SY5Y-GLuc-ASARTDL) cells were seeded in 1,536 well white tissue culture treated plates (Corning, Cat# 7464) in DMEM-high glucose-sodium pyruvate (ThermoFisher Scientific, Cat #10569) supplemented with 10% bovine growth serum (Hyclone), 10 U/ml penicillin (Gibco), 10 ug/ml streptomycin (Gibco), and 20 mM HEPES.
2; Assay plates were incubated for 5 hr at 37C in a humidified incubator containing 5% CO2.
3; qHTS libraries (23 nl, final concentrations of 1.53 uM, 7.67 uM, 38.3 uM) or controls (neutral control: DMSO, positive control: dantrolene) were added using a Kalypsis pin-tool Robotic System equipped with 1536 pinheads.
4; Cells were then incubated for 42 hours at 37C, 5% CO2.
5; Thapsigargin was added at 100 nM to deplete ER calcium stores.
6; Cells were incubated for 4 hr (37C, 5% CO2).
7; Cell viability was measured using the CellTiter-Glo Luminescent Cell Viability Assay (Promega). Briefly, an equal volume of reagent was added to each well. Plates were rotated for 2 min.
8; Assay plates were incubated for 10 min at room temperature.
9; Luminescence was measured using a ViewLux CCD imaging system (Perkin Elmer) equipped with clear filters.

In assay [7] the target is Cytochrome P450 2D6 (Homo sapiens) (UniProt P10635). The assay can be described thus: Cytochrome P450 family 2 subfamily D member 6 (CYP2D6) small molecule antagonists: luciferase biochemical (cell-free) qHTS assay (AID 1645840; active = well fitted curve in the direction sought with a large enough effect in the repeat runs; an effect the other way counts as inactive or inconclusive; note: nearly all actives have a fitted effect of over 55% in size; note: potency is the fitted concentration of half-maximal effect). In a few lines:
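P450-Glo CYP2D6 system: proluciferin substrate converted by enzyme to luciferin, read by luminescence proportional to activity. Enzyme-substrate mix with compound 10 min at room temperature, then NADPH regeneration 1 h before detection reagent.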

The target in assay [8] is Cytochrome P450 2C9 (Homo sapiens) (UniProt P11712). The assay can be described thus: Cytochrome P450 family 2 subfamily C member 9 (CYP2C9) small molecule antagonists: luciferase biochemical (cell-free) qHTS assay (AID 1645842; active = well fitted curve in the direction sought with a large enough effect in the repeat runs; an effect the other way counts as inactive or inconclusive; note: nearly all actives have a fitted effect of over 55% in size; note: potency is the fitted concentration of half-maximal effect). The method, boiled down: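 P450-Glo CYP2C9 system: proluciferin substrate with enzyme in mix containing 0.4% BSA, 10 min at room temperature, then NADPH regeneration solution added and incubated 1 h at 37C. Detection reagent stopped reaction; luminescence read after 20 min as RLU.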
Cytochrome P450 2C9 (Homo sapiens), sequence (P11712 whole entry, looked up): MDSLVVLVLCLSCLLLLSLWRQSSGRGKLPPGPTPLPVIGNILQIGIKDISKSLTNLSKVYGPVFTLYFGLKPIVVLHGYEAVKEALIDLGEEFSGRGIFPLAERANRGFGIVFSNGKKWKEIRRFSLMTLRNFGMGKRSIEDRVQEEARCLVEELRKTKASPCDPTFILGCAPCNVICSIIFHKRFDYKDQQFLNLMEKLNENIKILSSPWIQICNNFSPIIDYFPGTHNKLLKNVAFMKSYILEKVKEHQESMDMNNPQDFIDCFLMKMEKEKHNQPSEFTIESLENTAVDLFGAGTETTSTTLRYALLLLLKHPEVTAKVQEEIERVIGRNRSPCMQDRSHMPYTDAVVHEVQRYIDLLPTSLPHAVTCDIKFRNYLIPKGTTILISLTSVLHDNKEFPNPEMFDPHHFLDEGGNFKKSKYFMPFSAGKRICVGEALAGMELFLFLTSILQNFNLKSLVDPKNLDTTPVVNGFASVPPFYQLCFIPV

Assay [9] can be described thus: Validation qHTS assay for inhibitors of Activation Induced Cytidine Deaminase (AID): UDG Counterscreen signal (AID 1347427). Note: 0% is about no effect. The method, boiled down:
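Fluorescence at 560 nm excitation, 665 nm emission reports UDG signal after 250 mM NaOH (2x) addition and 30 min. Enzymes (AID 1 uM, UDG 2 U/mL, at 4/3x) preincubated 10 min with compound, then 4 h with 4x 250 nM DJC20/DJC23 substrate at room temperature.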

The nature of assay [10]: Primary qHTS for small molecule stabilizers of the endoplasmic reticulum resident proteome: Secreted ER Calcium Modulated Protein (SERCaMP) assay (AID 1508630). Note: potency is the fitted concentration of half-maximal effect. In a few lines:
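The SH-SY5Y reporter protocol was run at 3 concentrations up to 38.3 uM (primary) or 11 concentrations (follow-up): 16 h compound, 100 nM thapsigargin for 4 h, then extracellular luciferase luminescence.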

A short description of assay [11]: A High-Content qHTS Against Drug Library for the Identification of Small Molecules that Inhibit DYT1 Early Onset Primary Dystonia-Associated Cell Pathology (AID 1645839; calls by dose curve; note: series mostly up to about 46 µM). The method, boiled down:
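Cells were seeded and left for 24 h, then dosed with compound alongside tetracycline induction of mutant EGFP-TorsinA. They were incubated for 48 h, fixed in 4% paraformaldehyde, permeabilized and imaged for mislocalization (%pathology) and cell count.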

Assay [12] can be described thus: Primary qHTS for inhibitors of nuclear receptor binding SET domain protein 2 (NSD2) in an isogenic RCH-ACV NSD2 p.E1099K mutant (9B) (AID 1645876). Note: nearly all actives have a fitted effect of over 70% in size. Note: potency is the fitted concentration of half-maximal effect.
Assay [13] in a line: Confirmatory qHTS for small molecule stabilizers of the endoplasmic reticulum resident proteome: Secreted ER Calcium Modulated Protein (SERCaMP) assay (AID 1508628). Note: series mostly up to about 76 µM; % is set by controls: 0 for no effect and ±100 for the full control effect; nearly all actives have a fitted effect of over 40% in size. The method, boiled down: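 GLuc-SERCaMP-expressing SH-SY5Y cells, pretreated 16 h with compound, are challenged with thapsigargin to empty ER calcium stores; after 4 h, coelenterazine is added directly to the medium and luminescence is imaged.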

In assay [14] the target is Cytochrome P450 3A4 (Homo sapiens) (UniProt P08684). Briefly: Cytochrome P450 family 3 subfamily A member 4 (CYP3A4) small molecule antagonists: luciferase qHTS assay (AID 1645841; active = well fitted curve in the direction sought with a large enough effect in the repeat runs; an effect the other way counts as inactive or inconclusive; note: nearly all actives have a fitted effect of over 45% in size). In a few lines:
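P450-Glo CYP3A4 enzyme with proluciferin substrate preincubated 10 min with compound at room temperature, then NADPH regeneration 1 h. Luciferin detection reagent added for 20 min; luminescence recorded. Ketoconazole positive control.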

A short description of assay [15]: Primary qHTS for inhibitors of nuclear receptor binding SET domain protein 2 (NSD2) in an RCH-ACV wild type WT cells (2C) (AID 1645877). Note: nearly all actives have a fitted effect of over 70% in size.
In assay [16] the target is Calcium and integrin-binding protein 1 (Homo sapiens) (UniProt Q99828). Briefly: Validation qHTS for Identification of Calcium Integrin Binding protein 1 (CIB1) Competitor (AID 1508618). Note: % is set by controls: 0 for no effect and ±100 for the full control effect. In a few lines:
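Displacement of FITC-alphaIIb peptide (100 nM) from CIB1-GST (1 uM) is monitored by polarization in quantitative HTS format; buffer carries 5 mM CaCl2 and 125 mM NaCl at pH 7.4, incubations are at room temperature.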

Assay [17] has as its target Papain (Carica papaya) (UniProt P00784). The assay can be described thus: Primary qHTS assay for inhibitors of the protease papain (AID 1645873).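 Note: papain turnover of Z-FR-AMC read as the AMC fluorescence gain over 10 min; series mostly up to about 50 µM; % is set by controls: 0 for no effect and ±100 for the full control effect.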

Cytochrome P450 2D6 (Homo sapiens), sequence (P10635 whole entry, looked up): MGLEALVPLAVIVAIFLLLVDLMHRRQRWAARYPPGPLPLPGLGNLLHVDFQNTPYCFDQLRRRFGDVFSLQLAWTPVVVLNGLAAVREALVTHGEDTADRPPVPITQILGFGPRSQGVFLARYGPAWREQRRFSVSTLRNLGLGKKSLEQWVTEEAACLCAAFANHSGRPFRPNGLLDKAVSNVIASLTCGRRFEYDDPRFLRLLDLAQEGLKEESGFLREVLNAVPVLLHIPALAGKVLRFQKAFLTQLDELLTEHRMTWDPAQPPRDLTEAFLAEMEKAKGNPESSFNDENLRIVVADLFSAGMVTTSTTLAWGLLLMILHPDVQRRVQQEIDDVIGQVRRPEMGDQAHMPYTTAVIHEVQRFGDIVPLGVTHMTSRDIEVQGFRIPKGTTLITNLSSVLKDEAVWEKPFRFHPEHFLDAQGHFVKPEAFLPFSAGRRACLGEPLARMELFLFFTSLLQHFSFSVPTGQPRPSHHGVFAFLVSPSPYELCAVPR
Protein phosphatase 1D (Homo sapiens), sequence (O15297 whole entry, looked up): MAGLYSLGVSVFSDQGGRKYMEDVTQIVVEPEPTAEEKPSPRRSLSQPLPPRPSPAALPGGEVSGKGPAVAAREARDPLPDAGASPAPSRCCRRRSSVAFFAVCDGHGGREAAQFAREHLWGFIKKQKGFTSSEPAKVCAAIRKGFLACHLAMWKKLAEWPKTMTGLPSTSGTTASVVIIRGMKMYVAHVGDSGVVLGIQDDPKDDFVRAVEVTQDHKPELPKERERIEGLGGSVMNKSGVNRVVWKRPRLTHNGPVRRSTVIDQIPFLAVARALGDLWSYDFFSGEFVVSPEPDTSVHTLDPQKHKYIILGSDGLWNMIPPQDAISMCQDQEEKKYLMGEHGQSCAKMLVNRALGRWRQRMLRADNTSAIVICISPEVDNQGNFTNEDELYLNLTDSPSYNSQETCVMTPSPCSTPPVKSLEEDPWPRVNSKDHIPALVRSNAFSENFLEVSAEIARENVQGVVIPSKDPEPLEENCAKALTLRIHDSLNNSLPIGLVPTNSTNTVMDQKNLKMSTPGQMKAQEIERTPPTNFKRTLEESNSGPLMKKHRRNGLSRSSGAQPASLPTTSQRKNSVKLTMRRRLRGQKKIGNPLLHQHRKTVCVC
Calcium and integrin-binding protein 1 (Homo sapiens), sequence (Q99828 whole entry, looked up): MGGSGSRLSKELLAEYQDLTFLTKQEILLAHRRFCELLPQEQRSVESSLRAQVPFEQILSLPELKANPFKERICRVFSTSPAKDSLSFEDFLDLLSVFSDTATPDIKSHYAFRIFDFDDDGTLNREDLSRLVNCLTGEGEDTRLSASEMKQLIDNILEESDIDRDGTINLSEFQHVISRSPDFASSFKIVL
Cytochrome P450 3A4 (Homo sapiens), sequence (P08684 whole entry, looked up): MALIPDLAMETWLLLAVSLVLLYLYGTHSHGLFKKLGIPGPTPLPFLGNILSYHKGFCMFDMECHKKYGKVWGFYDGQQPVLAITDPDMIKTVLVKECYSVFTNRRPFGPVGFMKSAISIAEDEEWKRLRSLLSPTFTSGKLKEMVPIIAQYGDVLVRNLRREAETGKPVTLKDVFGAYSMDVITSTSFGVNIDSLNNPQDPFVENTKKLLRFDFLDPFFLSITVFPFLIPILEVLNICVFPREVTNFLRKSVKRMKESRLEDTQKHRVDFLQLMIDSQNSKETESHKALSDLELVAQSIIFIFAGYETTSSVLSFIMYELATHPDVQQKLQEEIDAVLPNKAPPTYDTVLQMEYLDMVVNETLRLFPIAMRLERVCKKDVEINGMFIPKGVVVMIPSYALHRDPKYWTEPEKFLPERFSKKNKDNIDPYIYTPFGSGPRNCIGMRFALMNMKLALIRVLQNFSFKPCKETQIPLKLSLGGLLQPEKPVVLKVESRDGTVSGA
Papain (Carica papaya), sequence (P00784 whole entry, looked up): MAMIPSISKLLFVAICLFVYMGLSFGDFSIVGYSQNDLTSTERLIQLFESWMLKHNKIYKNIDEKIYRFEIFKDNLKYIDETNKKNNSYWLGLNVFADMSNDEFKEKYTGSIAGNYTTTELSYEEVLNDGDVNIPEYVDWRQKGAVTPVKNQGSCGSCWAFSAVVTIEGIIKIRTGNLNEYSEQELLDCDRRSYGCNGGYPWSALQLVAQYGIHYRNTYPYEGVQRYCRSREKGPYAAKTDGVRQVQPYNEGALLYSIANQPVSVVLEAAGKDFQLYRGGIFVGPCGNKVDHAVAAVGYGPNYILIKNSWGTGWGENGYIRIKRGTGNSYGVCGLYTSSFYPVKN

For `Cc1cccc(C)c1OCC(=O)N[C@@H](Cc1ccccc1)[C@@H](O)C[C@H](Cc1ccccc1)NC(=O)[C@H](C(C)C)N1CCCNC1=O`, the Potency result in [1], in assay [3] and in [4] was “inactive” in each case. In addition, the molecule was classed as inactive in [2]. Besides, the figures for the Potency in assay [5], in [7] and in assay [8] were 39.8 µM (active), 13.8 µM (active) and 17.4 µM (active), respectively. Moreover, the max response in assay [6] is -5.9% (inactive).

With `COc1cc2nc(N3CCN(C(=O)C4CCCO4)CC3)nc(N)c2cc1OC` (configuration not stated), the Potency result in assay [1], in assay [9], in [3], in assay [4], in assay [10] and in assay [11] was “inactive” in each case. For the same molecule, the Potency entry in assay [8] was “inactive”. Besides, in assay [12], the Potency was 11.9 µM (active).

Regarding `CN(C)c1ccc(O)c2c1C[C@H]1C[C@H]3[C@H](N(C)C)C(=O)C(C(N)=O)=C(O)[C@@]3(O)C(=O)C1=C2O`, the Potency result in assay [1], in assay [3], in assay [4], in assay [5], in assay [13] and in [7] was “inactive” each time. Also, the Potency result in assay [8], in assay [12] and in assay [15] was “inactive” in each case. Also, the call in assay [2] and in [14] was inactive. In assay [6], the max response is 11.6% (inactive). Also, the Potency entry in assay [10] was “inactive and 31.6 µM (active)”.

Consider `CS(=O)(=O)OCCCCOS(C)(=O)=O`, for which the Potency result in assay [1], in assay [3], in assay [4], in assay [11], in assay [7] and in assay [8] was “inactive” each time. Besides, the Potency entry in assay [12] and in [15] was “inactive” each time. In addition, the call in assay [2] and in assay [14] was inactive.

As for `Cc1ccc(S(=O)(=O)NC(=O)NN2CC3CCCC3C2)cc1` (configuration not stated), the Potency result in [1], in assay [3], in assay [4], in [11], in assay [7] and in [8] was “inactive” each time. For the same molecule, the Potency entry in assay [12] and in [15] was “inactive” throughout. In addition, in assay [2], the outcome was inactive.

As to `O=C(O)CCNC(=O)c1ccc(N=Nc2ccc(O)c(C(=O)O)c2)cc1`, the Potency result in [1], in [3], in assay [4], in assay [10], in assay [11] and in [7] was “inactive” throughout. Also, the Potency result in assay [8], in assay [12] and in [15] was “inactive” in each case. Moreover, the result in assay [2] was inactive.

Consider `CN(c1nccc(=O)[nH]1)C1CCN(c2nc3ccccc3n2Cc2ccc(F)cc2)CC1`, for which the Potency result in assay [1], in assay [3], in assay [4], in assay [10] and in [11] was “inactive” in each case. In addition, in assay [7], the Potency was 12.3 µM (active).

On to `O=C(c1ccccc1)c1ccc2n1CCC2C(=O)O` (configuration not stated), for which the Potency entry in assay [1], in [9], in [3], in assay [4], in [10] and in assay [11] was “inactive” throughout. Moreover, the Potency result in assay [8], in assay [17], in assay [12] and in assay [15] was “inactive” in each case. Further, the outcome in assay [16] was inactive.

`O=C(O)c1cn(-c2ccc(F)cc2)c2cc(N3CCNCC3)c(F)cc2c1=O`: the Potency result in assay [1], in assay [3], in [4], in [5], in assay [10] and in [11] was “inactive” each time. The Potency entry in assay [7], in assay [8], in assay [12] and in assay [15] was “inactive” throughout. Besides, the max response in assay [6] was 19.2% (inactive) and 20.4% (inactive). Also, the molecule was classed as inactive in assay [14].
